Assay outcomes: PubChem BioAssay, National Center for Advancing Translational Sciences (NCATS)
Compounds with a hit are over-represented: about 2.4% of the library has one in this group of screens.
AmpC inh det: Promiscuous and Specific Inhibitors of AmpC Beta-Lactamase (assay with detergent); actives 0.09% (n = 71,000); P00811; Potency, µM (top dose mostly 28.7 µM), for inactives: at the highest dose activity change, negative = inhibition; AID 584, 2007; purified AmpC, nitrocefin hydrolysis with detergent; active = well fitted curve in the direction sought with a large enough effect; inconclusive = small, poorly fitted or top-dose-only effect; also: % is scaled to controls: 0 for no effect and ±100 for the full control effect
Target sequence (P00811 whole entry, looked up): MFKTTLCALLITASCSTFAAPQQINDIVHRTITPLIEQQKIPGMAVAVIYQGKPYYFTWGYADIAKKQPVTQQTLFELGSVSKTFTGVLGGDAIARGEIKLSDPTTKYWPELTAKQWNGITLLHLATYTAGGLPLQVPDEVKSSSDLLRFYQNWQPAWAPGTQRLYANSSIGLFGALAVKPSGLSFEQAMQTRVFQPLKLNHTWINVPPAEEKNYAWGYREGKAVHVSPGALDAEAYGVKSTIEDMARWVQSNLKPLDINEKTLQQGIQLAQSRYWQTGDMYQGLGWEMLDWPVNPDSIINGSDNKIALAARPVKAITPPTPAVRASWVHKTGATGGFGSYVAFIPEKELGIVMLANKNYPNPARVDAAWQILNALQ
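E. coli AmpC (5.3 nM) in 20 mM phosphate pH 7.0 with 0.01% Triton X-100, preincubated 15 min RT with compound; nitrocefin (2 uL of 800 uM stock) hydrolysis followed by 480 nm absorbance every 20 s over 4 min.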
LT uptake inh: qHTS Assay for Anthrax Lethal Toxin Internalization; Cells, anthrax lethal toxin internalization, FRET ratio (460/530); actives 0.67% (n = 70,000); Potency, µM (titrated, usually from 40 µM), without a hit: at the top dose activity change, negative = inhibition, hits mostly inhibitors; AID 912, 2007; also: % is scaled to controls: 0 for no effect and ±100 for the full control effect; nearly all actives have a fitted effect of over 50% in size
Prx2 Sm inh: Schistosoma Mansoni Peroxiredoxins (Prx2). Schistosoma mansoni peroxiredoxin 2 (Prx2). S. mansoni Prx2 activity coupled to TGR/GSH (TGR is thioredoxin glutathione reductase), NADPH fluorescence loss, qHTS. Potency, µM. actives 0.07% (n = 65,000). AID 448, 2006
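qHTS, coupled TGR/Prx2 format; 15 min compound preincubation at RT; reaction started with H2O2 (2.5 mM aliquot); kinetic NADPH fluorescence decrease, ex 365/em 450 nm.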
AmpC nodet inh: Promiscuous and Specific Inhibitors of AmpC Beta-Lactamase (assay without detergent); actives 1.8% (n = 71,000); P00811; AmpC nitrocefin hydrolysis, absorbance 480 nm, no detergent; Potency, µM (series often up to 28.7 µM), inactives show top-dose activity change, negative = inhibition; also: % of control where 0% means no effect
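Enzyme, pH 7.0 phosphate. Compound titrations were pre-incubated with AmpC for 15 min at room temperature before nitrocefin (stock 800 uM) addition; product formation was recorded at 480 nm every 20 s for 4 min.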
An asterisk follows results filed as active; i = inactive; ? = inconclusive; · = not tested or not shown; ! = not active in a repeat; [ ] = dose if it differs, or a comment. Unless noted, calls follow the shape of the full dose curve. Potency is read from the fitted curve at half-maximal effect.

SMILES	AmpC inh det	LT uptake inh	Prx2 Sm inh	AmpC nodet inh
COc1ccc2c(c1)[C@]1(C)CCC[C@](C)(CO)[C@@H]1CC2	0.8%	-11.6%	>57	20.8%
O=C(CCCC1=NS(=O)(=O)c2ccccc2N1)N1CCN(c2ccc(Cl)cc2)CC1	25.5%	?	>57	3.98µM*[single pt active]
CCOC(=O)N1CCN(c2c(Nc3cc(C)[nH]n3)c(=O)c2=O)CC1	12.3%	-4.8%	?	2.51µM*[single pt active]
C[C@@H]1CC[C@@H]2N(C1)C[C@H]1[C@@](O)([C@H](O)C[C@]3(O)[C@H]4CC[C@H]5[C@]6(O)O[C@]4(C[C@]13O)[C@@]5(C)CC[C@@H]6O)[C@@]2(C)O	0.3%[5.75 µM]	2.7%[8 µM]	>57	-4.8%[5.75 µM]
CCOC(=O)CCc1c(C)nc2c(c(C)nn2C(C)(C)C)c1C	12.7%	?	>57	3.98µM*[single pt active]
COc1ccc(O[C@H]2C=C[C@@H](c3ccccc3)O[C@H]2COC(=O)CC/C(C)=N\O[C@@H](C)CN2CCCCc3nc(C)c(C)cc32)cc1	·	18.3%[1.6 µM]	·	·
COc1cccc(Cn2c(C3CC3)nc3ccc(NC(=O)c4ccco4)cc3c2=O)c1	-5.3%	12.6µM*	>57	44.6%
CCOC(=O)N1CCN(c2c(NCc3ccccn3)c(=O)c2=O)CC1	14.9%	-14.3%	>57	3.98µM*[single pt active]
O=C(Nc1ccc(S(=O)(=O)N2CCc3ccccc32)cc1)c1ccco1	11.9%	-4.8%	>57	-24.7%
COc1cccc2c1C(=O)c1c(O)c3c(c(O)c1C2=O)C[C@](O)(/C(C)=N\O)C[C@@H]3O[C@H]1C[C@H](N)[C@@H](O)[C@H](C)O1	1.6%[5.75 µM]	2.0%[8 µM]	>57	23.0%[5.75 µM]
Cn1c(=O)oc2cc(S(=O)(=O)N3CCC(C(=O)NCc4cccs4)CC3)ccc21	11.5%	-2.4%	>57	3.16µM*[single pt active]
Cc1ccc(OCCCC(=O)Nc2ccc(S(=O)(=O)Nc3cc(C)on3)cc2)cc1	7.1%	3.9%	>57	10µM*[single pt active]
Cc1nc2ccccc2c2oc(C(=O)NCCN3CCN(C)CC3)cc12	6.1%	?	>57	-15.8%
O=C(c1cnn2ccccc12)N(Cc1ccco1)C1CCCC1	10.4%	-0.1%	>57	3.98µM*[single pt active]
Cc1ccc(S(=O)(=O)C2(C(=O)Nc3nccs3)CC2)cc1	12.0%	-5.0%	>57	3.98µM*[single pt active]
CCOc1ccc(OCC)c(NC(=O)C2COc3ccccc3O2)c1 (centres undefined)	-0.1%	2.8%	>57	3.7%
O=C(CCCn1c(=O)c2sccc2n(Cc2cc(=O)n3ccccc3n2)c1=O)NCc1ccco1	17.9%	-5.0%	>57	3.98µM*[single pt active]
CN(CCNC(=O)c1cc2c(=O)n(C)c3ccccc3c2n1C)Cc1ccccc1	5.6%	3.16µM*	>57	119.8%
Cc1noc(C)c1S(=O)(=O)N(CC(=O)N1CCc2ccccc21)c1ccc(C(C)C)cc1	14.3%	-10.1%	>57	3.98µM*[single pt active]
CC(=O)Cc1nsc(NC(=O)c2cc(-c3cccc(C(F)(F)F)c3)oc2C)n1	-2.7%	-14.3%	>57	15.8µM*[single pt active]
CCOC(=O)N1CCN(c2c(NCCCN(CC)c3cccc(C)c3)c(=O)c2=O)CC1	-2.6%	1.3%	>57	83.6%
CN1CCN(CCCNC(=O)c2ccc(CS(=O)(=O)c3ccc(Br)cc3)o2)CC1	9.7%	-1.9%	>57	21.9%
O=C(O)[C@H]1CC=CC[C@@H]1C(=O)Nc1cccc(O)c1	-1.2%[5.75 µM]	-3.3%[8 µM]	>57	-7.4%[5.75 µM]
c1ccc(-c2nc(N3CCCCCC3)c3ccccc3n2)nc1	1.8%	?	·	47.5%
COc1ccc(CCN2C(=O)CCC2(C)C(=O)NCc2cccnc2)cc1OC (centres undefined)	-2.1%	-2.0%	>57	-3.0%
SMILES	AmpC inh det	LT uptake inh	Prx2 Sm inh	AmpC nodet inh
Cc1cccc(-c2nc(CS(=O)CC(=O)NCC3CCCO3)c(C)o2)c1 (centres undefined)	10.6%	-5.1%	>57	3.98µM*[single pt active]
CN1CCC[C@@H]1c1cccnc1.O=C(O)c1ccccc1O.O=C([OH2+])c1ccccc1O.O=C([OH2+])c1ccccc1O.O=C([OH2+])c1ccccc1O.[Cu]	-8.0%[5.75 µM]	-2.8%[8 µM]	>57	-0.4%[5.75 µM]
CC[C@H](CO)NC(=O)[C@H]1C=C2c3cccc4[nH]cc(c34)C[C@H]2N(C)C1	0.7%	-0.5%	>57	-0.3%
CC(=O)Nc1cccc(NC(=O)CSc2nnnn2Cc2ccccc2)c1	-1.4%	-12.0%	>57	-6.3%
O=S(=O)(c1ccc(Oc2ccc(S(=O)(=O)N3CCOCC3)cc2)cc1)N1CCOCC1	-1.2%	-15.0%	·	107.7%
CC1(C(=O)NC2CCCCC2)CCC(=O)N1Cc1cccs1 (centres undefined)	13.3%	-25.2%	>57	3.98µM*[single pt active]
CC(=O)N1CCN(c2ccc(NC(=O)c3ccc(C(C)(C)C)cc3)cc2)CC1	6.8%	10µM*	>57	123.3%
[Cd+2].[Cl-].[Cl-]	10.3%	?	·	-8.4%
O=C(O)c1ccc(C(=O)O)c(C(=O)O)c1.[NH-][C@@H]1CCCC[C@@H]1[NH-].[Pt]	-2.5%[5.75 µM]	-6.7%[8 µM]	i	4.8%[5.75 µM]
Cc1c(C(=O)NCc2ccc3c(c2)OCO3)oc2ccc(S(=O)(=O)N3CCC(C)CC3)cc12	-5.4%	-14.3%	>57	3.6%
O=C(Nc1ccc(S(=O)(=O)N2CCc3ccccc32)cc1)c1ccc2c(c1)OCO2	2.1%	?	>57	12.6µM*
O=C(O)C1CCC(CNc2c(NC3CCCCC3)c(=O)c2=O)CC1 (centres undefined)	10.3%	3.5%	>57	3.9%
C/C(N)=C(/C#N)C(=O)CSc1nnc(COc2ccccc2Cl)o1	-4.6%	-4.7%	>57	2.8%
C[C@@H]1O[C@H](O[C@H]2C[C@@H](O)[C@]3(CO)[C@H]4[C@H](O)C[C@]5(C)[C@@H](C6=CC(=O)OC6)CC[C@@]5(O)[C@H]4CC[C@]3(O)C2)[C@@H](O)[C@H](O)[C@H]1O	0.9%	?	>57	-2.6%
COc1ccc(C2c3sc(=O)[nH]c3SC3C(=O)N(c4ccccc4)C(=O)C32)cc1 (centres undefined)	11.4%	-16.4%	>57	3.98µM*[single pt active]
COC(=O)CSc1nc2ccc(NC(=O)CSc3nnnn3Cc3ccccc3)cc2s1	-0.3%	5.01µM*	·	?
COc1ccc(NC(=O)NCCN2CCc3ccccc3C2)cc1	-6.7%	-8.3%	>57	6.5%
O=C(NCCc1c[nH]c2ccccc12)c1c(Cl)nc2sccn12	-3.0%	9.1%	>57	12.6µM*
Oc1ccc(Cl)cc1Cc1ccccc1	4.0%	?	·	-19.2%
N#CC1=C2SCN(c3ccccc3)CN2C(=O)CC1c1ccccc1Cl (centres undefined)	8.9%	?	>57	2.51µM*
O=C(Nc1cnc2ccccc2c1)c1cccnc1	10.4%	-5.7%	>57	3.98µM*[single pt active]
Cc1ccc2oc(=O)c3cc(C(=O)NCCN4CCN(C)CC4)sc3c2c1	13.7%	-16.7%	>57	3.98µM*[single pt active]
O=C(O)CC(CC(=O)Nc1nncs1)c1ccccc1 (centres undefined)	-5.3%	3.6%	>57	-20.6%
COc1ccc(C2CC(c3cccc(OC)c3)n3nc(N)nc3N2)cc1 (centres undefined)	8.9%	-5.0%	>57	3.98µM*[single pt active]
Clc1ccc([C@@H](c2ccccc2Cl)C(Cl)Cl)cc1	-1.6%	?	>57	-23.3%
CC1=NCCc2c1[nH]c1cc(O)ccc21	1.2%	?	>57	12.6µM*!
NC(=O)C1=CN([C@@H]2O[C@@H](COP(=O)(O)OP(=O)(O)OC[C@@H]3O[C@H](n4cnc5c(N)ncnc54)[C@@H](OP(=O)(O)O)[C@@H]3O)[C@H](O)[C@@H]2O)C=CC1	18.9%	2.1%	>57	9.4%
